Out of some 360,000 compounds screened, about 25,000 (6.9%) were called active. Roughly 9% stayed inconclusive and do not appear here. Calls come from the whole dose curve; as a rule, active = well fitted inhibition curve with a large enough effect; inconclusive = small, poorly fitted or top-dose-only effect; inactive = flat fitted curve, though single readings scatter. What follows is part of a selection rich in actives, with near analogues and random picks from the rest.
What follows are compounds tested against Luciferin 4-monooxygenase (Photinus pyralis) (UniProt P08659) (assay: qHTS profiling assay for firefly luciferase inhibitor/activator using purifed enzyme and Km concentrations of substrates (counterscreen for miR-21 project)). Settings: purified FLuc, luminescence inhibition; series mostly up to 57.5 µM; activity change, negative = inhibition: at the top concentration.
Chain of Luciferin 4-monooxygenase (Photinus pyralis) (P08659 whole entry, looked up): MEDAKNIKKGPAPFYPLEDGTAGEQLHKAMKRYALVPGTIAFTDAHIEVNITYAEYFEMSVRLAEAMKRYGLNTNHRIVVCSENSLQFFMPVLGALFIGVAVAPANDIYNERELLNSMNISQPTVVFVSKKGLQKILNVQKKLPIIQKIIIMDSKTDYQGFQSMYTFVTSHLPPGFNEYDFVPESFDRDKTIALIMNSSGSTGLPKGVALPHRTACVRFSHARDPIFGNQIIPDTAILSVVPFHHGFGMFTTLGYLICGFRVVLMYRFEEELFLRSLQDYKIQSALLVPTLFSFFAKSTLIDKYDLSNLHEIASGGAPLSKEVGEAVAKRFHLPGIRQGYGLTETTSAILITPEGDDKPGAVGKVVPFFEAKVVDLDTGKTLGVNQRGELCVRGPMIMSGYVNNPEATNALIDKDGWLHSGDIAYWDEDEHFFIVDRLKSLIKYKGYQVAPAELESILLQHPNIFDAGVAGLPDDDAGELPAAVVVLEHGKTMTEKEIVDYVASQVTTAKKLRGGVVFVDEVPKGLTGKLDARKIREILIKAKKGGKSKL
Outline: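 Purified P. pyralis luciferase (10nM final) with 10uM D-luciferin and 10uM ATP (Km levels) in 50mM Tris acetate pH 7.5, 10mM Mg acetate, 0.01% Tween-20, 0.05% BSA; qHTS 6-point titration, ~60 µM downward; luminescence read.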
Note: nearly all actives have a fitted effect of over 55% in size.
Potency is the fitted concentration of half-maximal effect.
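Throughout, for activity change, negative = inhibition: plate controls were vehicle for no effect and reference inhibitor for full effect.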

Row | Compound | activity change, negative = inhibition | Potency
1 | CCOC(=O)C1(Cc2ccccc2C)CCCN(C(=O)CN2C(=O)CSC2=O)C1 (stereo not given) | -15.3% (inactive) | –
2 | CC(=O)N1CCCc2cc(S(=O)(=O)N3CCC(C(=O)NCc4ccc(C)cc4)CC3)ccc21 | 0.565% (inactive) | –
3 | Cc1ccccc1C(=O)Nc1cc(C)c(O)c(-c2nc3ccccc3o2)c1 | -14.4% (inactive) | –
4 | COc1cccc(OCCn2c(-c3ccc(Br)cc3)nc3ccccc3c2=O)c1 | -7.08% (inactive) | –
5 | COc1cc2nc(SCc3ccc(F)cc3)n3nc(CCn4c(C)nc5ccccc54)nc3c2cc1OC | 3.7% (inactive) | –
6 | O=C(O)c1cccc(NC(=S)N/N=C/c2c[nH]c3ccccc23)c1 | – | 0.757 µM (active)
7 | CCC1SC(CC)C(=O)N(CC(=O)NC2CCCCC2)C1=O (stereo not given) | 5.3% (inactive) | –
8 | C=CCn1c(SCc2c(C(=O)OC)sc(N)c2C(=O)OC)nnc1-c1ccc(Cl)cc1 | 0.526% (inactive) | –
9 | CCOc1ccc(S(=O)(=O)Nc2ccc(S(=O)(=O)Nc3cc(OC)ccc3OC)cc2)cc1 | 1.85% (inactive) | –
10 | CC(C)Cn1c(C2CC(=O)N(c3ccccc3Cl)C2)nc2ccccc21 (stereo not given) | -2.7% (inactive) | –
11 | Cc1c(CCNC(=O)c2ccc(C(F)(F)F)cc2)sc2nc(-c3ccc(F)cc3)nn12 | -0.0826% (inactive) | –
12 | CCOC(=O)c1c(C)n(S(=O)(=O)c2ccc(C)cc2C)c2ccc(NS(=O)(=O)c3ccc(C)cc3C)cc12 | -3.23% (inactive) | –
13 | Cc1ccc(C)c2sc(NC(=O)c3ccc(S(=O)(=O)N4CCCC4)cc3)nc12 | -4.28% (inactive) | –
14 | CCc1ccc2oc(-c3ccc(C)c(NC(=O)/C=C/c4ccco4)c3)nc2c1 | – | 3.01 µM (active)
15 | Cc1ccc(C)c(N2CCN(C(c3ccccc3)c3nnc(-c4ccccc4)o3)CC2)c1 (stereo not given) | -0.488% (inactive) | –
16 | COc1cccc2sc(Nc3nc(C)c(C(C)=O)s3)nc12 | – | 6.75 µM (active)
17 | CC(=O)NC(c1cccs1)c1cc(Br)c2cccnc2c1O (stereo not given) | -0.554% (inactive) | –
18 | O=C(Nc1ccc(F)cc1)C(=O)c1cn(CC(=O)N2CCOCC2)c2ccccc12 | – | 2.69 µM (active)
19 | CCc1nn(CC(=O)N2CCN(c3ccc(Cl)cc3)CC2)c(=O)c2cc3occc3n12 | -18.2% (inactive) | –
20 | CCCCCc1ccc(-c2cn(Cc3ccc4ccccc4c3)nn2)cc1 | 1.7% (inactive) | –
21 | COC(=O)c1cc2c(N)c(C(=O)c3ccc(Cl)cc3)sc2nc1C(OC)OC | -11.4% (inactive) | –
22 | CCOC(=O)c1cccc(NC(=O)C(Cc2ccccc2)NS(=O)(=O)c2cccc3nsnc23)c1 (stereo not given) | 6.66% (inactive) | –
23 | CC(C#N)(NC(=O)CN1CCN(S(=O)(=O)c2cc(C(F)(F)F)ccc2Cl)CC1)C1CC1 (stereo not given) | 0.354% (inactive) | –
24 | O=C(Nc1ccccc1Cl)N1CCC(CN2CCCCC2)CC1 | -3.25% (inactive) | –
25 | C=CCOc1ccc(/C=C2\SC(=S)N(CCC(=O)O)C2=O)cc1 | – | 1.69 µM (active)

Row | Compound | activity change, negative = inhibition | Potency
26 | COc1cccc(CNC(=O)CN2C(=O)NC(Cc3ccccc3)(c3ccccc3)C2=O)c1 (stereo not given) | 0.778% (inactive) | –
27 | O=C(NCc1ccco1)c1nn2cccnc2c1Cl | -9.49% (inactive) | –
28 | CN(CC(=O)NCCN1CCOCC1)S(=O)(=O)c1ccc(F)cc1 | 2.29% (inactive) | –
29 | CC(C)(C)c1ccc(C(=O)Nc2ccc3c(c2)CCCN3C(=O)c2cccs2)cc1 | -13.7% (inactive) | –
30 | Cc1ccc(C)c(C(=O)COC(=O)Cn2[nH]c(=O)c3ccccc3c2=O)c1 | 0.823% (inactive) | –
31 | O=C(CCN1C(=O)/C(=C/c2cccs2)SC1=S)NNC(=O)c1cccc(O)c1 | -7.67% (inactive) | –
32 | CCCN1C(=O)C(O)(CC(=O)c2ccc(CC)cc2)c2cc(Br)ccc21 (stereo not given) | -1.26% (inactive) | –
33 | CCOc1ccc(OCC)c(NS(=O)(=O)c2ccc3[nH]c(=O)ccc3c2)c1 | -2.85% (inactive) | –
34 | COc1ccc(C(=O)Nc2ccc(C3(C#N)CCCC3)cc2)cc1OC | – | 10.7 µM (active)
35 | CCn1c(COc2cccc(OC)c2)nnc1SCC(=O)N1CCOCC1 | 6.62% (inactive) | –
36 | Cc1cccc(NC(=O)CSc2nnc(CNC(=O)c3cccc(C)c3)n2-c2ccccc2)c1 | -10.2% (inactive) | –
37 | COc1ccc(/C=C(\NC(=O)c2ccc(OC)c(OC)c2)C(=O)NCCc2c[nH]c3ccccc23)cc1 | 2.65% (inactive) | –
38 | COc1ccc2c(c1)CCc1c(C(=O)Nc3c(C)n(C)n(-c4ccccc4)c3=O)noc1-2 | – | 23.9 µM (active)
39 | COc1ccc(CNC(=O)c2ccc3c(c2)nc2n3CCOC2)c(OC)c1 | -9.19% (inactive) | –
40 | COc1cccc(C(c2c(O)cc(C)n(Cc3ccco3)c2=O)N2CCN(c3ccccc3)CC2)c1 (stereo not given) | -13.6% (inactive) | –
41 | CCCCNC(=O)c1ccc2c(c1)NC(=O)C(C(C)C)N2 (stereo not given) | -6.51% (inactive) | –
42 | COC(=O)c1ccc(N2CCOCC2)c(NC(=O)c2ccc3c(c2)OCCO3)c1 | 0.934% (inactive) | –
43 | NC(=O)c1c(NC(=O)c2ccccc2)sc2c1CCCC2 | – | 0.675 µM (active)
44 | O=C(NCCc1ccc(F)cc1)c1ccc2nccnc2c1 | – | 8.49 µM (active)
45 | CCCOc1ccc(C2c3c(-c4ccccc4O)n[nH]c3C(=O)N2Cc2cccnc2)cc1 (stereo not given) | -13.9% (inactive) | –
46 | O=C(NCCNc1ccc([N+](=O)[O-])cc1Cl)c1ccccc1F | -29% (inactive) | –
47 | CCCCc1nnc(NC(=O)CSc2nc(N)cc(=O)[nH]2)s1 | -14.7% (inactive) | –
48 | CC(=O)CSc1nnc(CSc2ncccn2)n1C1CCCCC1 | -0.437% (inactive) | –
49 | CCCCNC(=O)c1cc(-c2ccc(Cl)c(Cl)c2)on1 | 2.84% (inactive) | –
50 | CCc1ccc(NC(=O)CCCc2nnc3n(CCCOC)c(=O)c4sccc4n23)cc1 | -0.673% (inactive) | –
